Several values for one entry are separate records, joined by “and”; a condition that tells them apart may be missing. Equal values may be shown once. In all, about 5,500 compounds went through this assay and about 2,000 (36%) were called active. Not shown: some 18% with an inconclusive outcome. Rule as the data show it: active = normalized growth mostly below about 0.91 (no sharp cut-off); inconclusive = no clear call, values can overlap the other calls; inactive = mostly above about 0.92. Some of the results follow.
Test: chemical genetic growth profiling, strain panel (AID 1159580);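 also: tested at 20 µM; growth read once vehicle control cultures reached saturation at 30 °C; 1 = growth at the plate median or of vehicle wells; lower values mean less growth of the strain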
Conditions: S. cerevisiae deletion strains, growth OD

Measured: normalized growth

C[C@H](CCC(=O)O)[C@H]1CCC2C3C(CC[C@@]21C)[C@@]1(C)CC[C@@H](O)C[C@H]1C[C@@H]3O (stereo partly specified)
inactive: locus YAL013W, strain DEP1, stronger effect = lower value 0.984 | locus YAL021C, strain ccr4, stronger effect = lower value 1.02 | locus YAL026C, strain drs2, stronger effect = lower value 0.997 | locus YAL030W, strain snc1, stronger effect = lower value 0.983 | locus YBL061C, strain skt5, stronger effect = lower value 0.986 | locus YBR009C, strain hhf1, stronger effect = lower value 1.03 | locus YBR021W, strain FUR4, stronger effect = lower value 0.988 | locus YBR023C, strain chs3, stronger effect = lower value 0.987 | locus YBR171W, strain sec66, stronger effect = lower value 0.961 | locus YBR229C, strain ROT2, stronger effect = lower value 0.985 | locus YBR231C, strain swc5, stronger effect = lower value 0.996 | locus YBR279W, strain paf1, stronger effect = lower value 1 | locus YCL011C, strain gbp2, stronger effect = lower value 1.02 | locus YCL016C, strain dcc1, stronger effect = lower value 1.04 | locus YCL029C, strain bik1, stronger effect = lower value 0.963 | locus YCL069W, strain vba3, stronger effect = lower value 0.991 | locus YCR088W, strain abp1, stronger effect = lower value 0.989 | locus YDL005C, strain med2, stronger effect = lower value 0.989 | locus YDL035C, strain GPR1, stronger effect = lower value 0.992 | locus YDL040C, strain nat1, stronger effect = lower value 0.983 | locus YDL074C, strain BRE1, stronger effect = lower value 0.946 | locus YDL101C, strain DUN1, stronger effect = lower value 0.986 | locus YDL134C, strain PPH21, stronger effect = lower value 0.981 | locus YDL185W, strain tfp1, stronger effect = lower value 0.972 | locus YDL192W, strain arf1, stronger effect = lower value 0.979 | locus YDR001C, strain nth1, stronger effect = lower value 0.982 | locus YDR069C, strain doa4, stronger effect = lower value 0.954 | locus YDR101C, strain arx1, stronger effect = lower value 0.986 | locus YDR150W, strain NUM1, stronger effect = lower value 0.997 | locus YDR159W, strain sac3, stronger effect = lower value 1.04 | locus YDR162C, strain NBP2, stronger effect = lower value 0.989 | locus YDR195W, strain ref2 0.94 | locus YDR297W, strain sur2, stronger effect = lower value 0.989 | locus YDR318W, strain mcm21, stronger effect = lower value 0.977 | locus YDR334W, strain swr1, stronger effect = lower value 0.961 | locus YDR335W, strain msn5, stronger effect = lower value 0.981 | locus YDR388W, stronger effect = lower value 0.98 | locus YDR392W, strain spt3, stronger effect = lower value 1.1 | locus YDR502C, strain sam2, stronger effect = lower value 0.984 | locus YEL003W, strain gim4, stronger effect = lower value 0.976 | locus YEL037C, strain rad23, stronger effect = lower value 1 | locus YEL061C, strain CIN8 (second series), stronger effect = lower value 0.983 | locus YEL061C, strain CIN8, stronger effect = lower value 0.99 | locus YER015W, strain faa2, stronger effect = lower value 1.03 | locus YER016W, strain bim1, stronger effect = lower value 0.998 | locus YER110C, stronger effect = lower value 0.984 | locus YER111C, strain swi4, stronger effect = lower value 0.979 | locus YER155C, strain BEM2 (second series), stronger effect = lower value 1.02 | locus YER155C, strain BEM2, stronger effect = lower value 0.99 | locus YER167W, strain BCK2, stronger effect = lower value 0.988 | locus YFR010W, strain ubp6, stronger effect = lower value 0.969 | locus YGL078C, strain dbp3, stronger effect = lower value 0.967 | locus YGL086W, strain mad1, stronger effect = lower value 0.985 | locus YGL167C, strain pmr1, stronger effect = lower value 0.974 | locus YGL173C, strain kem1, stronger effect = lower value 0.951 | locus YGL227W, strain vid30, stronger effect = lower value 0.998 | locus YGL240W, strain doc1, stronger effect = lower value 0.982 | locus YGL248W, strain PDE1, stronger effect = lower value 0.996 | locus YGL253W, strain hxk2, stronger effect = lower value 1.02 | locus YGR078C, strain PAC10, stronger effect = lower value 0.99 | locus YGR135W, strain pre9, stronger effect = lower value 0.975 | locus YGR229C, strain SMI1, stronger effect = lower value 0.99 | locus YGR252W, strain gcn5, stronger effect = lower value 1.09 | locus YHR013C, strain ard1, stronger effect = lower value 1.03 | locus YHR027C, strain rpn1, stronger effect = lower value 1 | locus YHR030C, strain SLT2, stronger effect = lower value 1 and 0.948 | locus YHR079C, strain IRE1 (second series), stronger effect = lower value 0.974 | locus YHR079C, strain IRE1, stronger effect = lower value 0.945 | locus YHR094C, strain hxt1, stronger effect = lower value 0.982 | locus YHR129C, strain ARP1, stronger effect = lower value 1 | locus YHR142W, strain chs7, stronger effect = lower value 0.999 | locus YHR200W, strain rpn10, stronger effect = lower value 1 | locus YIL066C, strain RNR3, stronger effect = lower value 0.98 | locus YIL073C, strain SPO22, stronger effect = lower value 1.01 | locus YIL125W, strain kgd1, stronger effect = lower value 0.992 | locus YIR030C, strain dcg1, stronger effect = lower value 0.982 | locus YJL092W, strain hpr5, stronger effect = lower value 0.985 | locus YJL095W, strain BCK1 (second series), stronger effect = lower value 0.988 | locus YJL095W, strain BCK1, stronger effect = lower value 0.95 and 0.958 | locus YJL115W, strain asf1, stronger effect = lower value 0.984 | locus YJL129C, strain trk1, stronger effect = lower value 0.99 | locus YJL134W, strain LCB3, stronger effect = lower value 0.994 | locus YJL154C, strain vps35, stronger effect = lower value 0.983 | locus YJL164C, strain tpk1, stronger effect = lower value 1.04 | locus YJL166W, strain qcr8, stronger effect = lower value 0.933 | locus YJL168C, strain set2, stronger effect = lower value 0.982 | locus YJL187C, strain SWE1 (second series), stronger effect = lower value 0.975 | locus YJR043C, strain POL32, stronger effect = lower value 0.985 | locus YJR066W, strain TOR1, stronger effect = lower value 0.937 | locus YJR075W, strain HOC1, stronger effect = lower value 0.991
active: locus YDR137W, strain rgp1, stronger effect = lower value 0.821

From PubChem BioAssay AID1159580 (chemical genetic matrix, 2015)
